The whole screen tested about 120,000 compounds, of which about 5,300 (4.4%) were called active. Not shown: some 22% with an inconclusive outcome. The call rests on the fitted dose curve; in most records, active means well fitted inhibition curve with a large enough effect; inconclusive means small, poorly fitted or top-dose-only effect; inactive means no such curve, though single readings can be large or run the other way. What follows is part of a selection rich in actives, with near analogues and random picks from the rest. Where a call stands in place of a potency, no number is given.
Potency means the concentration at half of the fitted maximal effect.

This experiment is described as follows: qHTS Primary assay for Inhibitors of Plasmodium falciparum Dd2 growth in vitro. Further: nearly all actives have a fitted effect of over 65% in size. The settings on record: P. falciparum Dd2 growth, SYBR Green, 72 h; series mostly up to 28.9 µM. A digest of the protocol:
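Infected erythrocytes (Dd2, 0.3% parasitemia, 2.5% hematocrit final) are added to compound in RPMI-1640/Albumax II medium, grown 72 h at 37C in low oxygen, then lysed with saponin/Triton-X containing SYBR Green and read by fluorescence.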
Background: In qHTS, concentration-response curves come from the screen itself.
Turning to `Cc1ccc(C)c(N2CCN(CCCNC(=O)Nc3ccc(Cl)cc3)CC2)c1`, the Potency was 10 µM (active).
In the case of `COC(=O)CNC(=O)N1CCOC(c2ccc(Cl)c(Cl)c2)C1` (stereo not given) it was “inactive”; in that of `O=C(N[C@@H]1C[C@H](Cn2cc(CN3CCS(=O)(=O)CC3)nn2)[C@@H](O)[C@H]1O)c1cnccn1`, “inactive”; in that of `COC1CCN(C(=O)c2c(-c3cnn(C)c3NCc3cccnc3)noc2C)CC1`, “inactive”.
In the case of `CCOc1cc(C(=O)N2CCC[C@H]2c2nc(-c3ccc(F)cc3)no2)cc(OCC)c1OCC` it was “inactive”; in that of `O=C1NCc2ccc(-c3cc4c(ccn4Cc4cccnc4)c(C4=CCOCC4)n3)cc21`, “inactive”.
In the case of `O=C([C@@H]1C[C@H](Oc2ccccc2)CN1C(=O)NC1CCCCC1)N1CCCC1` it was “inactive”; in that of `COc1ccccc1C(=O)NCCn1cc(SCc2ccccc2Cl)c2ccccc21`, 3.98 µM (active).
Regarding `COc1ccc(CNC(=O)c2ccc3c(c2)N(C)C2CCCCN2C3=O)c(OC)c1` (stereo not given), the Potency entry is “inactive”.
On to `CCN(CC)C(=O)C(NC(=O)c1ccc(OC)cc1)C1CCN(C(=O)c2ccc(F)cc2)CC1` (stereo not given), for which the Potency result was “inactive”.
Under `Cc1ccc2ncc(C(=O)Nc3ccc(OC(F)(F)F)cc3)c(=O)n2c1` stands “inactive”; under `COc1ccc(NC(=O)Cn2ccn3nc(-c4ccc(F)cc4)c(CO)c3c2=O)c(OC)c1`, “inactive”; under `O=C(NCC1(COc2ccc(C(F)(F)F)cn2)C[C@@H](O)[C@@H](O)C1)c1ccc(F)cc1` (stereo not given in full), “inactive”.
In the case of `CC1=C(c2ccc(Cl)cc2)S(=O)(=O)N=C1N1CCN(c2cc(C)ccc2C)CC1` it was “inactive”; in that of `COc1ccc(OC)c(S(=O)(=O)N2CCCCCCNC(=O)CC2c2ccccc2)c1` (stereo not given), “inactive”; in that of `Cc1cccc(C)c1-n1ncc(C(=O)NCCCN2CCCCC2)c1C1CCN(C(=O)OC(C)(C)C)CC1`, 8.91 µM (active).
Under `CCCS(=O)(=O)N1CCC2(CC1)C(OC)C(=O)N2CC1CC1` (stereo not given) stands “inactive”; under `Cc1occc1C(=O)NC1CCc2nn(CC3CC3)c(=O)n2CC1` (stereo not given), “inactive”.
As to `c1ncc(CN2CCn3c(nnc3C3CCCNC3)C2)s1` (stereo not given), the Potency entry is “inactive”.
Regarding `CCOC(=O)c1c(C)oc2nc(C)nc(N3CCN(c4ccc(OC)cc4)CC3)c12`, the Potency is 10 µM (active).
In the case of `CCOc1ccccc1C(=O)N1CCC(Oc2ncccc2C(=O)N(C)C)C1` (stereo not given) it was “inactive”; in that of `CC(C)C(=O)N1CCOc2ccc(CN3CCc4ccccc4C3)cc2C1`, “inactive”; in that of `CCOc1ccc(CCNc2nc(-c3ccccc3)no2)cc1`, “inactive”.
Under `Cc1cccc(Nc2cc(C)nc(-n3nc(C)cc3C)n2)c1` stands 5.62 µM (active); under `CC1=C[C@@H](CNC(=O)CCC(=O)O)[C@H](C(C)C)C[C@H]1Cc1nc2ccccc2n1C`, “inactive”; under `CC1=C[C@@H](CN2CCC(O)CC2)[C@H](C(C)C)C[C@H]1Cc1nnc(-c2ccccc2F)o1`, 8.91 µM (active).
In the case of `CC(=O)N(C1CC1)C1CCOC2(CCN(C(=O)C3(c4ccccc4)CC3)CC2)C1` (stereo not given) it was “inactive”; in that of `Cc1ccc(Cn2c(=O)n(CCCC(=O)NCc3ccccc3Cl)c(=O)c3ccccc32)cc1`, “inactive”.
Turning to `COc1ccc2c(c1)c(=O)c(C(=O)c1ccccc1)cn2CC(=O)Nc1ccc2c(c1)OCCO2`, the Potency result was “inactive”.
In the case of `CN(C)C[C@@H]1CN(C)C[C@H]1NC(=O)C1CCC1`, the Potency entry was “inactive”.
Take `COCCC(=O)NCCC1CCN(C(=O)Nc2ccccc2F)CC1`: the Potency entry is “inactive”.
In the case of `CCOc1ccc(-n2nc3ccc(NC(=O)c4ccc(OC)c(Cl)c4)cc3n2)cc1` it was “inactive”; in that of `CC(C)(O)CCc1ccc(C(=O)N2CCOc3ccc(Cl)cc3C2)cc1`, “inactive”.
For `CC(=O)c1ccc(NC(=O)C2CCN(S(=O)(=O)c3c(C)noc3/C=C/c3ccc(C)cc3)CC2)cc1`, the Potency entry was “inactive”.
`COc1ccc(N2CC(c3noc(-c4ccc(C(C)(C)C)cc4)n3)CC2=O)cc1` (stereo not given): the Potency entry is “inactive”.
Take `CCn1ncc(N2CCC(NC(=O)CCOC)CC2)cc1=O`: the Potency entry is “inactive”.
Under `CNC(=O)[C@@H]1CN(C(=O)Cc2cccnc2)C[C@H]1COC` stands “inactive”; under `Cc1cc(C)cc(C(=O)NCCc2noc(C)n2)c1`, “inactive”.
For the molecule `CCC1(N2CCN(C(=O)c3ccc(C(F)(F)F)s3)CC2)CCN(C(=O)NC)C1` (stereo not given), the Potency result was “inactive”.
Under `COc1ccc(S(=O)(=O)c2cn(C)c3cc(N4CCCCC4)c(F)cc3c2=O)cc1` stands 8.91 µM (active).
In the case of `COc1ccccc1CNC(=O)c1cc2c(s1)CCN(C(=O)c1ccccc1)C2` it was “inactive”; in that of `CCS(=O)(=O)N1CCC2(CC1)CC(N1CCN(C(C)C)CC1)CCO2` (stereo not given), “inactive”; in that of `Fc1cccc(CN2CCC(N3CC(OCC4CC4)C34CCCCC4)CC2)c1` (stereo not given), 0.501 µM (active).
In the case of `CCN1c2cc(C(=O)Nc3ccc(OC)c(F)c3)ccc2C(=O)N2CCCCC21` (stereo not given) it was “inactive”; in that of `Cc1ccccc1NC(=O)N1CCC(CCNC(=O)c2ccoc2)CC1`, “inactive”; in that of `O=C(c1n[nH]c(=O)c2ccccc12)N1CC2CC(C1)[C@H]1CCCC(=O)N1C2` (stereo not given in full), “inactive”.
As to `CC1CCC(NC(=O)CN2C(=O)NC3(CCS(=O)(=O)CC3)C2=O)CC1` (stereo not given), the Potency result was “inactive”.
Under `Cc1ccc(CNC(=O)c2ccc(OC3CCN(S(C)(=O)=O)CC3)c(Cl)c2)s1` stands “inactive”; under `O=C1Nc2ccccc2C12CCN([S+](=O)([O-])c1cccc(C(F)(F)F)c1)C2` (stereo not given), “inactive”; under `CCN1CCN(c2ncc3c(n2)CC(c2ccccc2O)CC3=O)CC1` (stereo not given), 8.91 µM (active).
Turning to `COc1ccc(-c2nc(C3CC3)nc3c2CCN(C(=O)c2ccc(C(F)(F)F)cc2)CC3)cc1`, the Potency was 5.01 µM (active).
In the case of `COc1ccccc1C(=O)N1CCCC(n2cc(-c3nc(-c4ccccc4)no3)nn2)C1` (stereo not given) it was “inactive”; in that of `CC(C)(C)OC(=O)N1CCC(c2c(C(=O)NCCc3ccsc3)cnn2-c2ccc(F)cc2F)CC1`, 8.91 µM (active).
Under `O=C(N[C@@H]1CCC[C@@H]1C(=O)N1CCN(c2ccccc2F)CC1)c1ccncc1` stands “inactive”; under `O=C(NCCc1ccccc1)N1CCCCCC1CN1CCOCC1` (stereo not given), 7.94 µM (active); under `COc1ccc(-c2nc(Cn3c(=O)cc(C)c4c(C)nn(-c5ccccc5)c43)c(C)o2)c(OC)c1`, “inactive”.
Under `COc1cccc(CC(=O)N2CCC(c3nc(CCOc4ccc(F)cc4)no3)C2)c1` (stereo not given) stands “inactive”.
Regarding `COC1CCN(CC2CCCCCN2C(=O)NCc2ccc(F)cc2)CC1` (stereo not given), the Potency result was “inactive”.
In the case of `O=C([C@@H]1CCCN1C1CCNCC1)N1CCN(Cc2cccnc2)CC1` it was “inactive”.
Under `COc1cccc(CN2CCc3c(cc(C(=O)NCCN4CCCCC4)n3C)C2)c1` stands 3.98 µM (active).

These data come from PubChem BioAssay AID1347417 (National Center for Advancing Translational Sciences (NCATS), 2020).
